# Rango-impB inh: prevents formation of the Rango-importin beta complex; Q14974; Rango CFP/YFP FRET sensor + importin beta, 45 min; Potency, µM (doses to about 92.2 µM), for inactives: at the top dose inhibition of complex formation; 340,000 compounds, 0.031% hits; AID 540263;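 also: potency is read from the fitted curve at half-maximal effect; 0% = DMSO wells and 100% = buffer wells lacking importin beta; nearly all actives have a fitted effect of over 15% in size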
#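 FRET biosensor (snurportin 1 IBB flanked by EYFP and cerulean), 50 nM, with compound 5 min, then 0.125 microM importin beta in PBS, 1 mM DTT, 0.02% Tween-20, 0.1% BSA. CFP/YFP ratio read after 45 min at room temperature; pre-read flags interference.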
# Mm-Cpn inhibitor: inhibitors of Methanococcus maripaludis chaperonin TRiC (MmCpn); purified Mm-Cpn ATPase, ADP Transcreener TR-FRET; Potency, µM (titrated, usually from 76.9 µM), for inactives: at the top dose activity, negative = inhibition, usual class: inhibitors; 330,000 compounds, 0.031% hits; AID 504842; active = well fitted inhibition curve with a large enough effect; inconclusive = small, poorly fitted or top-dose-only effect; also: potency is read from the fitted curve at half-maximal effect; % is scaled to controls: 0 for no effect and ±100 for the full control effect; nearly all actives have a fitted effect of over 80% in size
#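 TR-FRET (320 nm excitation; 590 and 665 nm emission) reports ADP made from 10 uM ATP by 25 nM enzyme; compounds were preincubated 10 min, reaction run 30 min, both at 37°C.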
# KCNH2 WT inh: blocks the wildtype human KCNH2 potassium channel; Q12809; U2OS, BacMam KCNH2, thallium flux FluxOr; active compounds read low; activity change, % at 1.84 µM; 340,000 compounds, 0.37% hits; AID 720551;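 active = maximum activity change below -70%; inconclusive = maximum activity change between -70% and -50%; inactive = maximum activity change above -50%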; also: % is scaled to controls: 0 for no effect and ±100 for the full control effect
#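 U2OS cells transduced with wild-type KCNH2 virus are loaded with FluxOr dye for 45 min, and thallium flux is measured in kinetic reads before and after stimulation buffer. Rate constants are normalized to DMSO controls.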
# KCNH2 3.1 block: inhibitors of human KCNH2 3.1 potassium channel isoform; 340,000 compounds, 0.95% hits; U2OS KCNH2 3.1, thallium flux FluxOr; active compounds read low; activity change, % (tested at about 1.8 µM);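 active = maximum activity change below -70%; inconclusive = maximum activity change from -70% to -50%; inactive = maximum activity change above -50%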;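 also: thallium influx rate constant from kinetic fluorescence after stimulation buffer; % is scaled to controls: 0 for no effect and ±100 for the full control effect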
#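 Thallium flux read-out: FluxOr dye with Red40 quencher in HBSS/HEPES, 45 min at RT. Rate constants from kinetic reads were normalized to positive and negative DMSO controls. Cells: U2OS virally expressing the 3.1 isoform.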
# CCT chaperon mod: changes cytosolic chaperonin activity; purified chaperonin ATPase assay, HTRF ADP detection, 30 min; activity change, % (concentration not given with the values), hits read low; 360,000 compounds, 0.3% hits; AID 651819; in the data active = activity change below about -30%; also: % is scaled to controls: 0 for no effect and ±100 for the full control effect
#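 TRiC at 40 or 20 nM final (batch-dependent) in 30 mM Tris pH 7.4, 100 mM KCl, 5 mM MgCl2, 1 mM DTT, with compound at single 76 uM and 10 uM ATP, 30 min at 37 deg C. ADP detected by HTRF Transcreener, 665/615 ratio.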
# Rango release inh: inhibition of RanGTP-driven Rango-importin beta dissociation | Potency, µM (highest dose often 46.1 µM), inactives show at the top dose activity change, negative = inhibition | AID 540253 | 340,000 compounds, 0.071% hits | O95149+P62826 | Biochemical FRET Rango-importin beta, RanGTP-induced dissociation; also: potency is read from the fitted curve at half-maximal effect; % of control where 0% means no effect; nearly all actives have a fitted effect of over 45% in size
#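 Two FRET readings bracket the reaction: one 5 min after compound meets Rango–importin beta, another 45 min after RanGTP-RCC1 (0.6 uM Ran, 0.2 uM RCC1, 2 mM GTP) is added. Only the second defines inhibition.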
# An asterisk follows results filed as active; ? = inconclusive; . = not tested or not shown; [ ] = dose if it differs, or a comment. Most compounds without a hit are left out; they make up all but 1.4% or so of the library. Unless noted, calls follow the shape of the full dose curve.
SMILES,Rango-impB inh,Mm-Cpn inhibitor,KCNH2 WT inh,KCNH2 3.1 block,CCT chaperon mod,Rango release inh
CC(=O)Nc1cccc(Oc2nc(NC(C)C)nc3cc(-c4ccccc4)sc23)c1,.,.,.,.,-1,.
CCN(CCNC(=O)C1CCN(Cc2nc(-c3cccc(Cl)c3)oc2C)CC1)c1ccccc1,-3%,1%,-30,-19,1,6%
COc1cc(OC)c(OC)cc1CN1CCCC(C(=O)c2sccc2C)C1 (centres undefined),8%,2%,61,-16,2,18%
COc1ccc(Br)cc1C(=O)N/N=C/c1cccnc1,3%,0%,-5,-9,0,17%
CCOc1ccc2nc(NC(=O)CN3CCC(n4nnc5cc(F)ccc54)CC3)sc2c1,2%,-6%,-10,-89*,-1,3%
COc1ccc(OC)c(NC(=O)CSc2nnc(C)n2Cc2ccccc2)c1,-1%,0%,1,-14,-49*,-5%
COc1cc(C(CC(=O)Nc2cc(C)ccn2)N2Cc3ccccc3C2=O)cc(OC)c1OC (centres undefined),-3%,1%,2,-6,0,-9%
O=C1CCC/C(=N/Nc2ccc(Cl)cc2)C1,-1%,-5%,-2,0,-2,7%
Cc1ccc(C)n1-c1ccc(C(=O)NN=C2CCCC2)cc1,0%,1%,2,9,0,5%
CC(=O)Nc1c(F)cc(Br)cc1F,7%,1%,2,-95*,0,7%
CCCCCCNCC(=O)N1CCC(Cc2ccccc2)CC1,-4%,0%,2,-101*,0,3%
COc1ccc(-n2ccnc2SCC(=O)Nc2ccc(OC)cc2OC)cc1,-1%,-2%,5,-12,0,-12%
CN(C)c1ccc(C(=O)/C=C/c2ccc(Br)cc2)cc1,?,-1%,.,3,-1,?
O=C(c1ccc2c(c1)OCO2)C1CCCN(Cc2cccc(C(F)(F)F)c2)C1 (centres undefined),0%,-3%,26,-10,0,-11%
COC(=O)c1c(-c2ccccc2OC)sc2ccccc12,0%,35µM*,.,.,2,11%
CCOC(=O)C1CCCN(C(=O)c2ccc3nc(-c4ccc(OC)c(OC)c4)c(-c4ccc(OC)c(OC)c4)nc3c2)C1 (centres undefined),?,-1%,1,4,-1,?
NC(=O)c1cc([N+](=O)[O-])ccc1NCc1ccc(C(=O)O)cc1,-3%,-2%,.,.,-3,1%
N=c1c(C(=O)NC2CCCCC2)cc2c(=O)n3ccccc3nc2n1CCc1ccccc1,?,2%,?,-79*,1,?
O=C(CN1CCN(Cc2ccccc2)CC1)Nc1ccc(Br)cc1,8%,0%,-33,-84*,-1,9%
COc1cc2c(cc1OC)-c1cc(Nc3ccc(C(=O)O)cc3)nc(=O)n1CC2,?,0%,7,-93*,-5,?
COc1ccc(CCN(C)C(=O)/C=C/c2c(Cl)nc3ccccn23)cc1OC,-3%,0%,2,9,1,17%
COc1ccc(NC(=O)CN(C)C(=O)CCC2CCCC2)cc1,10%,1%,2,-5,-36*,-1%
CCCN(CCC)CC(O)COc1ccc([N+](=O)[O-])cc1 (centres undefined),-4%,-4%,-75*,?,-1,3%
CCN(C[C@H]1N[C@@](CC)(C(=O)OC)[C@H]2C(=O)N(Cc3ccccc3)C(=O)[C@@H]12)C(=O)Nc1ccc(OC)cc1,-3%,-1%,1,-6,-3,11%
FC(F)(F)c1ccc(CN2C[C@@H]3C(c4ccc(C(F)(F)F)cc4)C4(c5cccnc5)CC3(C4)[C@H]2c2ccccc2)cc1 (some centres undefined),4%,-4%,-2,-16,1,21%
SMILES,Rango-impB inh,Mm-Cpn inhibitor,KCNH2 WT inh,KCNH2 3.1 block,CCT chaperon mod,Rango release inh
CCc1ccc(C(=O)c2cn(CC(=O)Nc3cccc(OC)c3)c3ccc(OC)cc3c2=O)cc1,.,-20%,.,.,.,.
CCC(=O)Nc1cccc(SC)c1,0%,-1%,0,-83*,-2,5%
Cc1c(C(=O)N2CCOCC2)c(S(=O)(=O)Nc2ccccc2)c(C)n1C,0%,0%,-3,-8,-53*,-12%
COc1cc(CCCN2C(=S)NC[C@@H]2c2ccccc2)cc(OC)c1OC,-1%,.,1,-94*,-1,-1%
O=C(NCc1ccco1)/C(=C/c1ccc(Cl)cc1)NC(=O)c1ccco1,0%,-4%,19,-3,-2,9%
CC(=O)NC(c1ccco1)c1cc(Br)c2cccnc2c1O (centres undefined),.,1%,.,.,.,.
CCc1ccc(-c2nc(CN3CCC(C(=O)NCCN(CC)c4ccccc4)CC3)c(C)o2)cc1,0%,3%,-32,-112*,-2,5%
CCc1ccc(-c2nc(CN3CCC(C(=O)NCc4ccc(F)cc4)CC3)c(C)o2)cc1,0%,-3%,?,-107*,2,11%
N#Cc1ccc(OCC(=O)NCC2COc3ccccc3O2)cc1 (centres undefined),0%,-3%,-7,-7,-41*,6%
Cc1ccccc1NC(=O)N1CCN(C/C=C/c2ccccc2)CC1,-1%,3%,26,-86*,-1,25%
COc1cc(CC(=O)NCC2CCCCC2)cc(OC)c1OC,-1%,-1%,4,3,1,16%
Cc1ccc(NC(=O)/C(=C\c2cccc([N+](=O)[O-])c2)NC(=O)c2cccs2)cc1,2%,-1%,4,-84*,1,6%
Cc1ccc2ccccc2c1C(O)c1ncc(-c2ccccc2F)[nH]1 (centres undefined),.,.,.,.,2,.
CCOc1cc(/C=C2\SC(=NC)N(C)C2=O)cc(Cl)c1OC(C)=O,?,3%,-14,-7,-1,4.6µM*[inhibitor]
COc1ccc(CN(C)C(=O)COC(=O)c2ccc(-c3ccccc3)cc2)c(OC)c1OC,2%,-3%,-2,-4,2,17%
COc1ccc2c(c1)sc(N)[n+]2Cc1cc(C)cc2cccnc12,?,1%,16,-77*,-5,?
COc1ccc(CN(C)CC(O)COC(c2ccc(OC)cc2)c2ccc(OC)cc2)cc1 (centres undefined),-1%,2%,?,-113*,3,-10%
CC1Cc2cc(S(=O)(=O)NCCC(=O)NCc3ccc(F)cc3)ccc2N1C(=O)C1CC1 (centres undefined),3%,0%,-87*,22,-1,-1%
NS(=O)(=O)c1ccc(NC(=S)Nc2cc(Cl)c(Cl)cc2Cl)cc1,0%,-2%,0,9,-2,20%
O=[N+]([O-])c1cccc(-c2ccc(C(=S)N3CCN(c4ccc(F)cc4)CC3)o2)c1,1%,-1%,-1,-8,-3,4%
Cc1cc(C)cc(NC(=O)CCN2C(=O)c3ccccc3S2(=O)=O)c1,0%,0%,-6,1,2,-18%
Cc1cc(C(=O)OCC(=O)NC2CCS(=O)(=O)C2)c2ccccc2n1 (centres undefined),1%,1%,5,4,2,-5%

# Screens deposited in PubChem BioAssay by National Center for Advancing Translational Sciences (NCATS).
